p53null 32C tox: selectivity test: cytotoxicity in p53 null cells, permissive temperature; 55,000 tested, 0.62% active; H1299-neo p53 null cells, ATP luminescence, 24 h, 32C; Potency, µM (top dose mostly 46.1 µM), most hits filed as cytotoxic; AID 903; also: nearly all actives have a fitted effect of over 55% in size
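Cells lacking p53 (H1299-neo) are plated at 600 per well and allowed to settle overnight at 37C. Test compounds (up to 46 uM) are added and held 24 hours at 32C, then ATP is quantified by luminescence.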
HTT-AS act: activators of huntingtin-antisense promoter activity; 48,000 tested, 0.24% active; HEK293 HTT-AS promoter firefly luciferase reporter, 24 h; response scale: percent change from vehicle, -100% = no light; AID 1508624; Potency, µM (titrated, usually from 57.5 µM), hits mostly activators; also: nearly all actives have a fitted effect of over 55% in size
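Firefly luciferase signal from promoter-reporter HEK293 cells was scaled between vehicle (0%) and zero RLU (-100%). Compounds were tested at final concentrations of up to 57.5 uM over 24 h at 37 degrees C. PTC124 at 50 uM final served as control inhibitor.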
HTT prom inh: inhibits huntingtin promoter activity | HEK293 HTT promoter firefly luciferase reporter, 24 h | Potency, µM (series often up to 57.5 µM), most hits filed as inhibitors | 48,000 tested, 0.93% active | AID 1508623; also: nearly all actives have a fitted effect of over 50% in size
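HEK293 Fluc reporter, 2,500 cells/well, 24 h pre-culture; cpds up to 57.5 uM final, 24 h 37 degrees C; Dual-Glo, 10 min RT; normalized vehicle = 0%, zero RLU = -100%.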
p53null 39C tox: kills p53 null cells at the nonpermissive temperature | H1299 p53-null (neo) cells, 39C, ATPlite viability, 24 h | Potency, µM (top dose mostly 46.1 µM), usual class: cytotoxic | 55,000 tested, 0.97% active | AID 904; also: nearly all actives have a fitted effect of over 50% in size
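H1299 lung cancer cells, p53-null (H1299-neo) or expressing p53 A138V (H1299-p53A138V), were plated overnight at 37C, then exposed to compounds at up to 46 uM for 24 hr at 39C. Viability was read by ATP-based luminescence.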
Large screens that a line does not name were inactive. In the library only some 1.9% were active in any assay of this set; here they are far more common. Calls follow the shape of the dose curve; as a rule, active = well fitted curve in the direction sought with a large enough effect; inconclusive = small, poorly fitted or top-dose-only effect, or another doubt; inactive = no such curve, though single readings can be large; an effect the other way counts as inactive or inconclusive.

CC(CC(C#N)(c1ccccc1)C(C)C)N(C)C (stereo unspecified)	none (no result: p53null 32C tox, p53null 39C tox)
Cc1ccc2nc(-c3cc(NC(=O)COc4ccc(C)c(C)c4)ccc3Cl)oc2c1	p53null 32C tox inconclusive, HTT-AS act 2.5µM
CCCCNC(=O)c1ccc(-c2nc(CN3CCc4ccccc43)c(C)o2)cc1	none
CS[C@H]1SC[C@@H]2C(=O)N(C)[C@H](C(C)C)C(=O)OC[C@H](NC(=O)c3cnc4ccccc4n3)C(=O)N[C@H](C)C(=O)N(C)[C@@H]1C(=O)N(C)[C@H](C(C)C)C(=O)OC[C@H](NC(=O)c1cnc3ccccc3n1)C(=O)N[C@H](C)C(=O)N2C	HTT prom inh inconclusive (no result: p53null 32C tox, p53null 39C tox)
C/C(=N\O)[C@@H](C)NCC(C)(C)CN[C@H](C)/C(C)=N/O	none (no result: p53null 32C tox, p53null 39C tox)
N=c1n(CCN2CCCCC2)c2ccccc2n1CC(O)COc1ccc(Cl)cc1Cl (stereo unspecified)	p53null 32C tox 18µM, HTT prom inh inconclusive, p53null 39C tox 13µM
CC1=C(C(=O)OC2CCCCCC2)C(c2ccccc2Cl)CC(=O)N1 (stereo unspecified)	HTT prom inh inconclusive
Cc1ccc(CNC(=O)c2ccccc2NC(=O)c2nsc3ccccc23)cc1	HTT-AS act inconclusive
Clc1cccc(-n2nnnc2NCc2ccccc2Oc2ccccn2)c1Cl	none (no result: p53null 32C tox, p53null 39C tox)
CC1=C(C(=O)Nc2ccc(Cl)cc2)C(c2ccccc2C)n2ncc(C(=O)Nc3ccc(C)cc3)c2N1 (stereo unspecified)	HTT prom inh inconclusive
Cc1cc(=O)n(CC(=O)N2CCN(c3ccccc3F)CC2)c2c1c(C)nn2C	HTT prom inh 20µM
CC(C)Nc1cc(C(F)(F)F)cc2nc(NC(=O)c3cccnc3)nn12	none (no result: p53null 32C tox, p53null 39C tox)
Cc1cccc(-n2ncc3c(N4CCCCCC4)ncnc32)c1	p53null 32C tox inconclusive, HTT prom inh inconclusive
Cc1ccc(NC(=O)c2cc3ccccn3n2)cc1F	p53null 32C tox 12.6µM, p53null 39C tox inconclusive (no result: HTT-AS act, HTT prom inh)
CCOc1ccccc1CN1CCc2nc(N3CCN(c4ccccc4F)CC3)ncc2C1	HTT prom inh 14µM
COc1ccc(OC)c(CCNc2ncnc3onc(C)c23)c1	HTT prom inh 16µM
CC1(C)CCC(c2ccc(Cl)cc2)=C(CN2CCN(c3ccc(C(=O)NS(=O)(=O)c4ccc(N[C@H](CCN5CCOCC5)CSc5ccccc5)c(S(=O)(=O)C(F)(F)F)c4)cc3)CC2)C1	none (no result: p53null 32C tox, p53null 39C tox)
Cn1nnnc1SCCCNCc1ccccc1OCc1ccccc1Cl	HTT prom inh 14µM
O=c1cc(-c2ccccc2)n2c(SCc3ccccc3Cl)nnc2[nH]1	none
COc1ccccc1CNC(=O)c1ccc(-c2nc(CN3CCc4ccccc43)c(C)o2)cc1	HTT prom inh 18µM
CC(C)(C)CC(=O)OCC(=O)[C@@]1(O)CC[C@H]2[C@@H]3CCC4=CC(=O)C=C[C@]4(C)[C@H]3[C@@H](O)C[C@@]21C	none (no result: p53null 32C tox, p53null 39C tox)
Cc1ccc(C)c(N2CCN(CCCNC(=O)c3cnn(-c4ccc(F)cc4)c3C3CCN(C(=O)OC(C)(C)C)CC3)CC2)c1	p53null 39C tox 25µM
COc1ccc(CSc2nc3ncccc3[nH]2)cc1	p53null 32C tox 11µM, HTT-AS act inconclusive, p53null 39C tox 11µM
Cc1cc(NCc2ccc(Cl)cc2)n2cnnc2n1	HTT prom inh 25.1µM
COC(=O)c1cccc(NC(=O)c2nsc3ccccc23)c1	p53null 32C tox 3.2µM, HTT-AS act inconclusive, p53null 39C tox 7.1µM
COc1cc(/C=C/C(=O)O[C@H]2CC[C@]34C[C@]35CC[C@]3(C)[C@@H]([C@H](C)CCC=C(C)C)CC[C@@]3(C)[C@@H]5CC[C@H]4C2(C)C)ccc1O	none (no result: p53null 32C tox, p53null 39C tox)
O=C(N/N=C/c1cccs1)c1ccc2c(c1)OCO2	p53null 32C tox 2.82µM (no result: HTT-AS act, HTT prom inh)
O=C(O)c1ccnc(-c2cc(C(=O)NCCc3ccccc3)ccn2)c1	none (no result: p53null 32C tox, HTT-AS act, p53null 39C tox)
O=C(C=Cc1cccc(S(=O)(=O)Nc2ccccc2)c1)NO	HTT-AS act inconclusive (no result: p53null 32C tox, p53null 39C tox)
CCOc1cc(CNCCSc2nnnn2C)cc(Cl)c1OCc1ccc(Cl)cc1	p53null 32C tox inconclusive, HTT prom inh inconclusive, p53null 39C tox 11µM

High-throughput results deposited in PubChem BioAssay by National Center for Advancing Translational Sciences (NCATS).
